Assay results from ChEMBL document CHEMBL3988442, “University of Dundee, Small-Polar-MMV Screening Library” (2021).
Hit rate of the full screen: of about 53,000 compounds, about 900 (1.7%) showed an effect of 50% or more. This is one part of a sample in which strong results are shown more often than they occur.

tested on: Mycobacterium tuberculosis; test: Cornell - Phenotypic assay to identify agents that inhibit growth of Mycobacterium tuberculosis; assay type: functional; parameters: scale not given: direction of the effect not stated beside the values; details: 10 mM as filed; unlikely as a test dose

| Structure (SMILES) | Percent Effect [%] |
| --- | --- |
| c1ccc(OCc2nc(CNCCn3cccn3)cs2)cc1 | -6.946 |
| CC(=O)N1CCN(c2cc(CCNC(=O)C(C)C)nc(C3CC3)n2)CC1 | -12.23 |
| COc1cccc(CNCc2cccc(Cl)c2)c1O | 2.888 |
| O=C1C(CS(=O)(=O)Nc2ccc(Cl)cc2)=NC(=O)n2cccc21 | 11.65 |
| Cc1cnc(C(=O)N2CCN3C[C@H](OCc4cccnc4)C[C@H]3C2)cn1 | -31.84 |
| CC(C)Nc1cc(-c2c[nH]nc2C2CCN(C(=O)C3CCC3)C2)ccn1 (stereo not drawn) | 58.28 |
| Cc1cccnc1CCNCC1(O)CCCN(CC2CCCCC2)C1=O (stereo not drawn) | -24.48 |
| COC(=O)c1ccoc1CN(C)CC(=O)NC1CC1 | 9.025 |
| CCN(Cc1ccco1)C(=O)c1cc(OC)c2c(c1)OCCO2 | 11.52 |
| O=C1CCC(C(=O)Nc2ccc(=O)n(Cc3ccccc3Cl)c2)N1 (stereo not drawn) | -13.24 |
| Cc1noc(C)c1-c1nc(N(C)C)ncc1-c1cnccn1 | -5.73 |
| c1cc2c(cc1CN1CCN(Cc3noc(C4CC4)n3)CC1)OCO2 | 10.54 |
| CS(=O)(=O)N[C@@H]1CN(C(=O)c2cnccn2)[C@@H]2CCCO[C@@H]21 | -34.02 |
| COc1ccc(OC(F)F)c(NCC(=O)NCC(=O)N2CCCC2)c1 | 14.52 |
| CCCS(=O)(=O)NCCn1ccc(-c2cccs2)n1 | -17.91 |
| Cc1nccn1Cc1nnc(C2CCCN(c3ncccn3)C2)n1C (stereo not drawn) | -33.54 |
| CC(NC(=O)NCCNc1ccccn1)c1cccs1 (stereo not drawn) | -14.12 |
| O=C(NCCC1COc2ccccc2O1)c1ccc(-c2cn[nH]c2)nc1 (stereo not drawn) | 4.189 |
| O=C(O)C(F)(F)F.O=S(=O)(NCC1COCc2c(-c3ccncc3)nnn2C1)C1CC1 (stereo not drawn) | 13.64 |
| Cc1noc(COCC(=O)Nc2ccc(Br)c(C)n2)n1 | 11.41 |
| Cc1cc(CNc2cc(Cl)ccc2OCCS(C)(=O)=O)no1 | -0.6634 |
| Nc1ccnc(-c2cc(NC3CCNCC3)nc3[nH]ccc23)c1 | 11.63 |

| Structure (SMILES) | Percent Effect [%] |
| --- | --- |
| COc1cccc2cc(CNCc3ccnc(N4CCOCC4)c3)oc12 | -7.276 |
| CN1C[C@@H](C(=O)NCC(F)(F)F)[C@@]2(CCc3ccccc3C(=O)N2)C1 | 4.729 |
| Cc1cc(-c2ccccc2)nc(C2CCCN2S(C)(=O)=O)n1 (stereo not drawn) | -11.27 |
| CNC(=O)CS(=O)(=O)NC1CCC(C)CC1 (stereo not drawn) | -17.27 |
| CC(C)N1CCC(CNCc2c[nH]nc2C(C)(C)C)C1 (stereo not drawn) | 7.799 |
| Cc1nc(-c2ccncc2)nc(N(C)CCc2ccncc2)c1C | -4.993 |
| COCCn1cncc1CN1CCCC(C)(c2ccccc2)C1 (stereo not drawn) | 16.9 |
| O=C(NC[C@@H]1CCCO1)c1cccnc1N1CCCC1c1ccccc1 (stereo partly drawn) | 4.902 |
| O=C(Nc1cccs1)NC(CCCO)c1ccccc1 (stereo not drawn) | 101.4 |
| Cl.NCC(=O)N1CCCC1c1n[nH]cc1-c1ccccc1F (stereo not drawn) | -8.12 |
| Br.COc1ccc(C(=O)CN(C2=NCCCCC2)c2ccccc2)cc1 | 15.77 |
| Cc1nc(C)n(CC2CCCN(CCOc3ccccc3F)C2)n1 (stereo not drawn) | -21.82 |
| Oc1ccccc1-c1n[nH]c(C2CC2)n1 | -27.03 |
| CCn1cc(S(=O)(=O)NC(=O)CCc2c[nH]c3ccccc23)cn1 | 53.27 |
| COc1ccncc1NCc1cscn1 | 26.83 |
| CCn1ncnc1C1CC(=O)NCc2nc(N3CCOCC3)sc21 (stereo not drawn) | 3.2 |
| CCCN1CCC(Cc2noc(-c3cccnc3OC)n2)CC1 | 20.11 |
| COc1ccc(NC2CCCN(Cc3cnc(N(C)C)s3)C2)cc1 (stereo not drawn) | 47.8 |
| CC(C)c1nnc2sc(CC3CN(Cc4ccccc4)CCO3)nn12 (stereo not drawn) | -19.21 |
| CCCNC(=O)NC(=O)CNc1c(F)cccc1N1CCCC1 | -0.2754 |
| Cc1noc(NC(=O)c2ccc(Br)s2)n1 | 105.7 |
| O=C(NC1CCCc2c1[nH]c1ccc(F)cc21)c1n[nH]c2c1CCC2 (stereo not drawn) | 5.755 |

| Structure (SMILES) | Percent Effect [%] |
| --- | --- |
| Oc1nc(N2CCCC2)nc2c1CCN(Cc1ccsc1)CC2 | 2.378 |
| Br.O=C(CN(C1=NCCCC1)c1ccccc1)c1ccc(OC(F)F)cc1 | 62.24 |
| COCC(C)NC(=O)CCCn1cnc2ccccc2c1=O (stereo not drawn) | 7.524 |
| Cc1cccnc1CN(C)C(C(=O)O)c1ccc(-n2cccn2)cc1 (stereo not drawn) | 103.2 |
| COCC(=O)N1CCCCC1c1ccncn1 (stereo not drawn) | -40.59 |
| Cc1noc(NC(=O)c2ccc(Br)cc2)n1 | 106.9 |
| COc1cccc(OC)c1CNC(Cc1ccsc1)c1ccc(C)cn1 (stereo not drawn) | 62.45 |
| Cc1nn(C)cc1CN1CCc2nc3sccc3c(=O)n2CC1 | 50.52 |
| CNC(=O)c1cc(NC(=O)Nc2cnn(CC(C)C)c2)ccc1F | 69.74 |
| CCC1CNCc2cc3c(C)ccc(C)c3nc2O1 (stereo not drawn) | 61.63 |
| Cc1nnsc1C(=O)NCCNS(=O)(=O)c1cccs1 | -32.34 |
| Cc1cc(C(N)=O)ccc1NC(=O)N1CCN(c2cccs2)CC1 | 67.2 |
| Cc1noc(NC(=O)c2ccc(F)cc2)n1 | 2.649 |
| CCOc1ccc(NC(=O)Cn2cc(I)cn2)cc1 | 8.752 |
| O=S(=O)(Nc1cnc(N2CCCC2)nc1)c1ccc(C(F)(F)F)cc1 | 101.9 |
| Cc1cccc(CN2C[C@@H]3CN(C(=O)NC(C)C)C[C@@H]3C2=O)n1.O=C(O)C(F)(F)F | 25.36 |
| Cc1nc(-c2cc(C(=O)NC(C)(C(=O)O)C(C)C)co2)cs1 (stereo not drawn) | 45.67 |
| c1ccc(C(NCc2nnc(-c3ccco3)o2)C2CCC2)cc1 (stereo not drawn) | 14.05 |
| CNC(=O)C1CN(C(=O)c2cccs2)CCN(S(C)(=O)=O)C1 (stereo not drawn) | 18.15 |
| COc1cc(C)cc(OC)c1C(C(=O)O)N(C)Cc1c(C)nn(C)c1C (stereo not drawn) | 1.527 |
| Cl.O=S(=O)(N1CCCC1)N1CC[C@H](c2ccccc2)[C@H]2NCCCC[C@H]21 | -130.5 |
| CCn1cnnc1C1CCN(C(=O)c2ccc(OC(C)C)nc2)CC1 | 22.89 |

| Structure (SMILES) | Percent Effect [%] |
| --- | --- |
| Cn1cc(CC2CCN(C(=O)NCCc3cccc(O)c3)C2)cn1 (stereo not drawn) | 9.063 |
| CCS(=O)(=O)N1CCc2ccc(NC(=O)Nc3cccc(C)c3)cc21 | 35.62 |
| CCOC1CC2(CCN(c3cnccn3)CC2)c2ccccc21 (stereo not drawn) | 32.32 |
| CCc1c(O)nc(SC(C)CC)n(-c2ccccc2)c1=O (stereo not drawn) | 96.76 |
| CN1CCOC(c2cncc(CCC(=O)N(C)C)n2)C1 (stereo not drawn) | -44.27 |
| COCC(=O)N1CCN(C)CC(Cc2cc(N(C)C)ncn2)C1 (stereo not drawn) | 14.46 |
| COCc1cccc(CNc2cnn(C(C)(C)C)c(=O)c2Cl)c1 | 17.4 |
| Fc1ccc(CNCCn2cccn2)cc1F | -21.78 |
| Cn1ncc2c(NCCOCc3ccccc3)nc(C3CCCC3)nc21 | 58.05 |
| CS(=O)(=O)CCn1ccc(NC(=O)Cc2ccccc2F)n1 | 11.43 |
| O=S(=O)(Nc1cnc(N2CCOCC2)nc1)c1ccc(C(F)(F)F)cc1 | 57.68 |
| CN(CC(=O)Nc1cccc(F)c1)Cc1nc(N)nc(N(C)C)n1 | 30.17 |
| Nc1ncc(-c2ccc(Cl)cc2)c(C2CCCNC2)n1 (stereo not drawn) | -8.441 |
| Cc1cc(C(C)(O)CNC(=O)c2ccc(Br)o2)c(C)o1 (stereo not drawn) | 53.63 |
| Cc1cccc(-c2noc(C)c2C(=O)NC2CCCOC2)c1.O=C(O)CC(O)(CC(=O)O)C(=O)O (stereo not drawn) | 20.12 |
| Cc1c[nH]c(C2COCCN2C(=O)c2ccc(=O)[nH]n2)n1 (stereo not drawn) | 0.9699 |
| CS(=O)(=O)N1CCN(C(=O)c2cc(-c3ccco3)cs2)CC1 | 10.89 |
| COCCN1C[C@@H](c2ccccc2)[C@@]2(CCN(CC(=O)N(C)C)C2=O)C1.O=C(O)C(F)(F)F | 13.65 |
| COc1ncccc1CNCc1c(C(C)C)nn(C)c1N(C)C | 63.07 |
| Cn1ccnc1CN1CCCN(C(=O)c2cccc(CC#N)c2)CC1 | -5.317 |
| NS(=O)(=O)c1ccc(N2CCN(CCCc3cn[nH]c3)CC2)cc1 | -32.06 |
| COC(=O)c1ccc(N2CCC(N(C)c3ccccc3)CC2)nn1 | 11.3 |

| Structure (SMILES) | Percent Effect [%] |
| --- | --- |
| CNC(=O)[C@@H]1CN(Cc2ccccc2)C[C@H]1C(=O)c1ccc(F)cc1 | 28.54 |
| CCOCC(=O)NCCc1nc(C)cc(C(F)(F)F)n1 | 8.236 |
| O=C(O)C(F)(F)F.c1ccc(CN2CCC3(CC2)CC(Nc2nccs2)CO3)nc1 (stereo not drawn) | 10.27 |
| Cc1ccc(NC(=O)CNc2ccccc2C(N)=O)c(C)c1 | -11.67 |
| CN(Cc1cncnc1)[C@@H]1CN(C(=O)C2CC2)[C@@H]2CCCO[C@H]12.O=C(O)C(F)(F)F | 10.43 |
| COc1cccc(CCC(=O)Nc2c(C)nn(C)c2C)c1OC | -11.78 |
| CN1CC2(CCCN(Cc3cccc(CCN)c3)C2)OC1=O (stereo not drawn) | 4.729 |
| CCN1CC(CN(C)c2cc(C)nc(N)n2)Oc2ccccc21 (stereo not drawn) | 100.1 |
| CC(=O)NCC1CCN(c2ccnc3ccc(Br)cc23)CC1 | 9.267 |
| O=C1NC[C@]2(CC[C@@H](C(=O)N3CCCC(O)C3)CC2)Oc2ccccc21 (stereo partly drawn) | -1.738 |
| CC1CCCN(c2ncc(-c3ccccc3F)c(-c3nccn3C)n2)C1 (stereo not drawn) | 50 |
| O=C(Nc1cnc(Oc2ccccc2)nc1)C1CC1 | 23.36 |
| O=C(O)C(F)(F)F.O=C(O)C(F)(F)F.c1cncc(-c2ccc3c(c2)CCC32CCN(Cc3nccs3)CC2)c1 | 61.89 |
| CCc1ncc(C(=O)N(C)C(C)c2ccc3c(c2)OCCO3)cn1 (stereo not drawn) | -2.31 |
| CCC(=O)N1CCCCC1c1nc(CN(C)C(C)=O)cc(N(C)C)n1 (stereo not drawn) | 49.36 |
| COc1cccc(N2CCN(CC(O)c3cc(C)ccc3C)CC2)c1 (stereo not drawn) | -17.91 |
| Cc1cccc(CN2CCC3(CCC(C(=O)N(C)C)O3)CC2)n1 (stereo not drawn) | 35.49 |
| COCc1nc(C(=O)N2CCCC(n3nc(C)cc3C)C2)cs1 (stereo not drawn) | -24.43 |
| O=C(c1ccoc1)N1CC[C@@H]2O[C@@H](COCc3ccncc3)CC[C@@H]21 | 17.45 |
| COc1ccccc1C1CC(=O)Nc2nc(N3CCCCC3)sc21 (stereo not drawn) | 102.8 |
